Source: PMC5540273 (PLoS ONE, 2017)

System: CLK2
Details: concentration: 1 μM, replicates: in singlicate; n = 1
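Further: KINOMEscan kinase panel screen.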

Row | Structure (SMILES) | %Inh
1 | Oc1cc(Nc2ccnc3cc(I)ccc23)ccc1F [GW552771] | 51%
2 | CC(C)c1nc(-c2cccc(NS(=O)(=O)c3c(F)cccc3F)c2F)c(-c2ccnc(Nc3ccc(N4CCOCC4)nc3)n2)s1 [GSK2008607] | 0%
3 | CCn1c(-c2nonc2N)nc2c(C#CC(C)(C)O)nc(OC[C@H](N)c3ccccc3)cc21 [GSK943949] | 0%
4 | CC(C)(C)c1ccc2nccc(Nc3cccc(O)c3)c2c1 [GW856795] | 0%

System: CLK3
Details: concentration: 1 μM, replicates: in singlicate; n = 1

Row | Structure (SMILES) | %Inh
5 | CN1CCN(CCCNc2nccc(-c3c(-c4ccc(F)cc4)nn4cc(C(F)(F)F)ccc34)n2)CC1 [GW621581] | 0%
6 | C[C@@H]1CC[C@@H](C(=O)Nc2ccccc2)CN1c1cc(-c2ccc3c(N)n[nH]c3c2)nc(N)n1 [GSK2286062] | 0%
7 | Cl.Cl.NCC(NCc1ccc(-c2ccnc3[nH]ccc23)s1)c1ccccc1 (centres unmarked) [GSK1321565] | 45%
8 | Nc1n[nH]c2cnc(-c3ccccc3)cc12 [SB-642124] | 20%
9 | COc1cccc(NC(=O)NC2CCN(c3ccnc(Nc4cc(OC)c(OC)c(OC)c4)n3)C2)c1 (centres unmarked) [GSK1379763] | 0%
10 | COc1cccc(C(=O)Nc2cccc(Oc3ccc4nc(NC(=O)C5CC5)cn4n3)c2)c1 | 5%
11 | c1ccc(-c2n[nH]cc2Nc2ccnc3ccccc23)nc1 [GW694077] | 25%
12 | O=C(Nc1cccc(-c2nn3ccccc3c2-c2ccnc(Nc3cccc(C(F)(F)F)c3)n2)c1)c1c(F)cccc1F [GSK292658] | 0%
13 | CSc1cccc2c(-c3ccncn3)c(-c3ccc(F)cc3)nn12 [GW514786] | 11%
14 | COc1ccc(CNC(=O)NC2CCN(c3ccnc(Nc4ccc(F)cc4)n3)CC2)cc1 [GSK1379788] | 11%
15 | COCCOCCOc1cc2ncc3c4ccc(C#N)cc4[nH]c3c2cc1OC | 14%
16 | FC(F)(F)c1ccc(/C=C/c2cncnc2Nc2ccc3[nH]c(Cc4ccccc4)nc3c2)cc1 [GW709199] | 11%
17 | COc1cc(Nc2nccc(N3CCC(NC(=O)Nc4cccc(C(C)=O)c4)C3)n2)cc(OC)c1OC (centres unmarked) [GSK1379753] | 11%
18 | O=C(O)C(F)(F)F.O=C(O)C(F)(F)F.O=c1[nH]ccc2nc(N[C@@H]3CCCNC3)nc(Nc3ccc(S(=O)(=O)N4CCOCC4)cc3)c12 [GSK2177277] | 41%
19 | Cc1ccc(C(=O)N2CC[C@@H](O)C2)cc1-n1c(C)cc(OCc2ccc(F)cc2F)c(Br)c1=O | 0%
20 | Cl.c1ccc(-c2ccc3c(Nc4ccc5[nH]ccc5c4)ccnc3c2)nc1 [GW440138] | 8%
21 | CCCCc1nn2ncccc2c1-c1ccnc(Nc2ccc(N3CCN(C)CC3)cc2)n1 [GW684941] | 0%
22 | COc1ccc(Nc2nccc(NCCNC(=O)c3cc4ccccc4s3)n2)cc1 [GSK1379896] | 0%
23 | COc1ccc(Nc2nccc(N3CCC(NC(=O)Nc4cccc(OC)c4)C3)n2)cc1 (centres unmarked) [GSK1379742] | 39%

Row | Structure (SMILES) | %Inh
24 | O=C(Nc1ccccc1F)NC1CCN(c2ccnc(Nc3ccc(F)cc3)n2)CC1 [GSK1379800] | 0%
25 | Cn1cc(-c2ccc3c(c2)CCN3C(=O)Cc2cccc(F)c2)c2c(N)ncnc21 [GSK2603358] | 0%
26 | CCc1ccc(-c2ccc3c(c2)-c2c(cnn2C)S(=O)(=O)N3C)cc1 | 0%
27 | COc1cc(Nc2nccc(-c3c(-c4cccc(NC(=O)c5c(F)cccc5F)c4)nn4ccccc34)n2)cc(OC)c1OC [GSK323521] | 31%
28 | O=C(Nc1cccc(Oc2ccc3nc(NC(=O)C4CC4)cn3n2)c1)c1ccccc1C(F)(F)F | 32%
29 | O=c1[nH]cc(-c2ccc(N3CCOCC3)cc2)c2sc(-c3cn[nH]c3)cc12 [GSK2276055] | 37%
30 | Cc1cccc(Nc2nc(N[C@H]3CCNC3)ncc2C(N)=O)c1.Cl [GSK2197149] | 37%
31 | Nc1ncc(-c2cccnc2)c2scc(-c3ccc4c(c3)CCN4C(=O)Cc3ccccc3)c12 [GSK683281] | 19%
32 | Cl.Cl.NCC(C(=O)Nc1cc(Br)c(-c2ccnc3[nH]ccc23)s1)c1ccccc1 (centres unmarked) [GSK1269851] | 39%
33 | Fc1ccc(-c2ncn(C3CCNCC3)c2-c2ccnc(Oc3ccc(-c4ccccc4)cc3)n2)cc1 [SB-245391] | 32%
34 | Cl.c1ccc(-c2ccc3c(Nc4ccc5[nH]ncc5c4)ccnc3c2)nc1 [GW440137] | 12%
35 | Cl.NC(=O)c1cccc(Nc2nccc(Nc3ccc(Oc4c(Cl)cccc4Cl)c(Cl)c3)n2)c1 [GW659009] | 0%
36 | O=C(Nc1cccc(-c2nn3ncccc3c2-c2ccnc(Nc3ccccc3)n2)c1)c1c(F)cccc1F [GSK198271] | 25%
37 | COC(=O)Nc1nc2ccc(Oc3ccc(NC(=O)Nc4cc(C(F)(F)F)ccc4F)cc3)cc2n1C.Cl [GW692089] | 0%
38 | Oc1cc(Nc2ccnc3cc(I)ccc23)ccc1F [GW552771] | 0%
39 | CC(C)c1nc(-c2cccc(NS(=O)(=O)c3c(F)cccc3F)c2F)c(-c2ccnc(Nc3ccc(N4CCOCC4)nc3)n2)s1 [GSK2008607] | 0%
40 | CCn1c(-c2nonc2N)nc2c(C#CC(C)(C)O)nc(OC[C@H](N)c3ccccc3)cc21 [GSK943949] | 15%
41 | CC(C)(C)c1ccc2nccc(Nc3cccc(O)c3)c2c1 [GW856795] | 0%
